In all, about 310,000 compounds went through this assay and about 14,000 (4.5%) showed an effect of 50% or more. Effects have a minus sign here. The sample holds strong results, similar compounds and a random draw of the others, so the mix is not that of the screen.
target: human ether-à-go-go-related gene (hERG) potassium channel (human, UniProt Q12809); test: primary screen, population patch clamp on CHO cells stably expressing hERG; higher = less effect of the substance
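Note: peak tail current of the secondary pulse compared with the same well before compound.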

human ether-à-go-go-related gene (hERG) potassium channel, sequence (Q12809 whole entry, looked up): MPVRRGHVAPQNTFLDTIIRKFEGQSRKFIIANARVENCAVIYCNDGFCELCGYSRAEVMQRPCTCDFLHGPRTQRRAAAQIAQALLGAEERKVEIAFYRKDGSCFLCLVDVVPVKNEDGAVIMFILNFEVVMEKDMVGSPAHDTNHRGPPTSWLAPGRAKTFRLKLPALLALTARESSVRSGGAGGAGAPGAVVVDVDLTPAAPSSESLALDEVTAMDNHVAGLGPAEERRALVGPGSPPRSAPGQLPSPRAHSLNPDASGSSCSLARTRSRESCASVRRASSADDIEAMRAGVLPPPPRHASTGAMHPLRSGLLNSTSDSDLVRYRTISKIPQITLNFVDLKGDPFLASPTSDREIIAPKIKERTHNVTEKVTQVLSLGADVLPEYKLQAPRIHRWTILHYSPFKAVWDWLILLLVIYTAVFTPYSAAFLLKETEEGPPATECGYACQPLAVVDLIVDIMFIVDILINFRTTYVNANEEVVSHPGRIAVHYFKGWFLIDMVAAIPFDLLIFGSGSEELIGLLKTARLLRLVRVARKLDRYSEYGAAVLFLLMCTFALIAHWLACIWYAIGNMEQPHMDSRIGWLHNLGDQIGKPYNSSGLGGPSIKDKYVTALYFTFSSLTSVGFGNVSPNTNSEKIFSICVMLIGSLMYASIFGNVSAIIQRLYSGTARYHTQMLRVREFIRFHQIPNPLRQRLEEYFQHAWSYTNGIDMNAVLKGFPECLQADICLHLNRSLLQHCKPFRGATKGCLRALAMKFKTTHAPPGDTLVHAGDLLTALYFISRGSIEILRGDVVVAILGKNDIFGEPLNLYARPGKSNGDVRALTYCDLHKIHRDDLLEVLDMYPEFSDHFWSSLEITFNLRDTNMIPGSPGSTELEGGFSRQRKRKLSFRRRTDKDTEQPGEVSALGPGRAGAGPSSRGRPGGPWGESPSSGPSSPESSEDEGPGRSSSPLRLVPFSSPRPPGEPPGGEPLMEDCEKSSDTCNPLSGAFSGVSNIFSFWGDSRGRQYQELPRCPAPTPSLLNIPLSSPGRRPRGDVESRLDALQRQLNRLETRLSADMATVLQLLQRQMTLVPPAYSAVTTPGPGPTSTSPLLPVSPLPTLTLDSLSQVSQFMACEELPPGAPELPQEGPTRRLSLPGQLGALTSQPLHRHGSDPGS

Row | Compound | hERG current change (%, negative = inhibition) at 10uM [%]
1 | O=C(CSc1nc2ccccc2c(=O)n1CC1CCCO1)Nc1ccccc1Cl (stereo not drawn) | -22.1
2 | O=C(CNS(=O)(=O)c1ccc(Br)s1)N1CCCC1 | 22
3 | CCOC(=O)c1sc(NC(=O)c2ccc3ncsc3c2)nc1C | 10.8
4 | CCCOc1ccc2oc(=O)c3c(c2c1)CCCN3C(=O)CN(C)Cc1ccccc1 | -29.7
5 | NC(=O)NC(=O)COC(=O)c1cccc(S(=O)(=O)N2CCCCCC2)c1 | -21.4
6 | O=C1CCN(CCc2ccccc2)CCN1[C@H](CSc1ccccc1)c1ccccc1 | -78.7
7 | CC(C)CN(C(=O)COC(=O)c1cnccn1)c1c(N)n(Cc2ccccc2)c(=O)[nH]c1=O | 16.4
8 | COc1cc(-c2noc(C)c2C(=O)NCCc2c[nH]c3ccccc23)cc(OC)c1OC | 0.397
9 | CC(C)C(=O)N1CCN(c2ccc([N+](=O)[O-])cc2Cl)CC1 | -30.9
10 | COc1cc(C(=O)N2CCN(C3CCCCC3)CC2)cc(OC)c1OC.O=C(O)C(=O)O | 2.07
11 | CCCCCc1cc(=O)oc2c(C(CCN(CC)CC)c3cc(OC)c(OC)c(OC)c3)c(OC)cc(OC)c12 (stereo not drawn) | -38.2
12 | COc1cc(OC)cc(C(=O)N/N=C/c2ccc(OC)c(COc3ccc(F)cc3)c2)c1 | 6.62
13 | CC(C)CC(=O)Nc1ccnn1C1CCN(C(=O)c2ccc(Cl)cc2F)CC1 | -30.4
14 | COc1ccc(Cn2nnnc2C(c2cc3cccc(C)c3[nH]c2=O)N2CCOCC2)cc1 (stereo not drawn) | -43.6
15 | CCOC(=O)c1[nH]c2ccc(OCC)cc2c1NC(=O)CN1CCCC(C)C1 (stereo not drawn) | -18.3
16 | COc1ccc(C(=O)N2CCOCC2)cc1S(=O)(=O)N1CCCc2ccccc21 | -31.4
17 | CC(=O)OCC1OC(OCc2cn(C[C@H]3CC[C@@H]([C@@H]4CC[C@H](Cn5cc(COC6OC(COC(C)=O)C(OC(C)=O)C(OC(C)=O)C6OC(C)=O)nn5)O4)O3)nn2)C(OC(C)=O)C(OC(C)=O)C1OC(C)=O (stereo partly drawn) | 0.857
18 | O=C(CN1CCC(NC(=O)Cc2ccccc2)CC1)Nc1ccccc1Br | -29.2
19 | Cn1c(O)c(N=NC(=O)c2ccccc2O)c2ccccc21 | 13.6
20 | CCc1c(C(=O)NCCc2cccc(C)c2)[nH]c(C)c1C(C)=O | 12.2
21 | O=C(/C=C/c1cccc(F)c1)Nc1cc(S(=O)(=O)N2CCOCC2)ccc1N1CCCC1 | -57.7
22 | O=C(CN1CCN(CC(=O)Nc2ccc3c(c2)OCO3)CC1)Nc1ccc(F)cc1 | -73.4
23 | COc1ccc(NS(=O)(=O)c2cccc(C(=O)NC3CCN(Cc4ccccc4)CC3)c2)cc1 | -46.7

Row | Compound | hERG current change (%, negative = inhibition) at 10uM [%]
24 | COc1cc(O)c(C(CCN2CCCC2)c2cc(OC)c(OC)c(OC)c2)c(OC)c1 (stereo not drawn) | -7.35
25 | CCn1c(SCc2cccc(C)c2)nnc1-c1ccccc1 | -32.9
26 | [N-]=[N+]=NC(c1ccccc1)c1nc2ccccc2[nH]c1=O (stereo not drawn) | -7.74
27 | CC(C)c1ccc(N(CC(=O)NCCc2ccccc2)C(=O)c2csnn2)cc1 | -60
28 | Br.CCc1ccc(OCC(=O)NN2Cc3ccccc3C2=N)cc1 | -38.8
29 | CCCCCC1CCC(C(=O)N2CCOCC2)CC1 (stereo not drawn) | -2.44
30 | Cc1cc(-c2cc(-c3ccccc3)on2)nc(NC2CCCC2)n1 | 15.7
31 | COc1ccc(N2CC(C(=O)N[C@@H](C)C(=O)NC3CCCC3)CC2=O)cc1 (stereo partly drawn) | 15.7
32 | CCn1c(SCc2c(Cl)cccc2Cl)nnc1-c1nn(-c2ccccc2)ccc1=O | -66.1
33 | CN1CCC(OC(=O)c2ccccc2)CC1.Cl | 7.92
34 | O=C(Nc1ccc(F)cc1)N1CCN(c2nc3ccccc3s2)CC1 | 1.48
35 | ClCc1nc2ccccc2n1Cc1ccccc1 | 10.6
36 | Cc1ccc2[nH]c(=O)c(C(c3nnnn3CCc3ccccc3)N3CCOCC3)cc2c1 (stereo not drawn) | -10.5
37 | Cc1cc(C)cc(NC(=S)N(CCN2CCCCC2)Cc2ccco2)c1 | -74.4
38 | COc1ccc(N2CCN(C(=O)c3cccc(Cn4cc(Cl)cn4)c3)CC2)cc1 | -48
39 | O=C(O)c1ccccc1S(=O)(=O)NCC(O)COC1CCCCC1 (stereo not drawn) | -2.65
40 | O=C(N/N=C/c1cccc(Br)c1)c1ccc(Cn2cc(Br)cn2)o1 | -40.9
41 | O=c1cc(-c2ccccc2)oc2ccc(O)cc12 | -9.74
42 | CSc1ccc(CN(C)CC(=O)NCc2ccccc2)cc1 | -52.5
43 | Cc1ccc(C(CC(=O)N2CCCC2)c2ccccc2)c(O)c1C (stereo not drawn) | -57.9
44 | COc1cc(CNCCN2CCOCC2)ccc1OCc1ccc(Cl)cc1.Cl | -42.1
45 | CN1CCC(=O)N([C@H](CN=[N+]=[N-])c2ccccc2)CC1 | 6.65
46 | Cc1oc(-c2ccccc2F)nc1CN1CCC(C(=O)NCc2cccnc2)CC1 | -26.7

Row | Compound | hERG current change (%, negative = inhibition) at 10uM [%]
47 | COc1ccc2nc(C)cc(Nc3cccc(C(=O)O)c3)c2c1 | 21.7
48 | CSCCC1NC(=O)N(CC(=O)N2CCc3ccccc3C2)C1=O (stereo not drawn) | -1.18
49 | COc1cc(CN2CCNCC2)cc(OC)c1OC.Cl | 5.64
50 | CCc1cc(=O)oc2cc(C)cc(OC(C)C(=O)NCc3ccncc3)c12 (stereo not drawn) | -56.8
51 | C=CCNC(=S)NNC(=O)c1ccncc1 | 1.85
52 | CCOC(=O)Cc1cc(=O)c2c(=O)n(-c3ccccc3)[nH]c2[nH]1 | 9.55
53 | COc1cccc(NC(=O)COc2cccc(-n3cnnn3)c2)c1 | -50.8
54 | COc1ccc(N2CCN(CC(=O)Nc3ccccc3C(=O)NCc3ccccc3)CC2)cc1 | -55.9
55 | COc1cc(S(=O)(=O)N2CCCCC2)ccc1NC(=O)c1ccncc1 | -30.8
56 | O=S(=O)(Nc1ccncc1)c1ccc(Cl)c(Cl)c1 | 18.4
57 | CCCCn1c(NS(=O)(=O)c2ccccc2)c(C(=O)OCC)c2nc3ccccc3nc21 | -23.9
58 | COc1ccc(S(=O)(=O)N2CCCC(C(=O)NCC3CCCO3)C2)cc1OC (stereo not drawn) | 11
59 | O=c1cc(CSc2ccc(Cl)cc2)nc(-c2ccncc2)[nH]1 | 1.72
60 | c1ccc(CNc2nc(-c3ccccc3)nc3ccccc23)cc1 | 4.15
61 | CC(=O)c1ccc(S(=O)(=O)Nc2cc3c(cc2C(C)=O)OCO3)cc1 | 21.2
62 | O=C(CCCn1c(SCC(=O)NCCc2ccccc2)nc2ccccc2c1=O)NCC1CCCO1 (stereo not drawn) | -22.8
63 | CCOC(=O)c1c(C)n(-c2ccccc2)c2ccc(O)cc12 | 13.8
64 | Cc1cccc(C(=O)N2CCC(N3CCC(C(=O)N4CCOCC4)CC3)CC2)c1 | -9.81
65 | OC1(Cc2cc(-c3ccccc3)no2)CCN(CCCc2ccccc2)CC1 | -77
66 | Cn1c(=O)cc(SCC(=O)NCCCN2CCOCC2)c2ccc(Cl)cc21 | -3.15
67 | COc1ccc(S(=O)(=O)Nc2ccc3c(c2)n(C)c(=O)n3C)cc1C | 2.39
68 | Cc1cc(C)nc(N2CCC(C(=O)NC3CCCc4ccccc43)CC2)n1 (stereo not drawn) | 17.6
69 | Clc1cc(Br)ccc1OCCOCCN1CCOCC1 | -36.7

Row | Compound | hERG current change (%, negative = inhibition) at 10uM [%]
70 | Cc1ccc2c(CN3CC(C)CC(C)C3)cc(=O)oc2c1 (stereo not drawn) | -2.89
71 | Cc1ccsc1C(=O)OCC(=O)NC1CCCC1 | 13
72 | Cc1ccsc1C(=O)C1CCCN(Cc2cc3ccccc3o2)C1 (stereo not drawn) | -23.7
73 | COc1ccc(N(C(=O)c2ccco2)C(C(=O)NC2CCCC2)c2cccs2)cc1OC (stereo not drawn) | 1.89
74 | OC(COc1cccc2ccccc12)CN1CCN(c2ccccc2)CC1 (stereo not drawn) | -33.2
75 | Cc1ccc(S(=O)(=O)/C(C#N)=C/c2c(N3CCOCC3)nc3c(C)cccn3c2=O)cc1 | -56
76 | O=C(C1=NN[C@@H]2C(=O)N(Cc3ccccc3)C(=O)[C@H]12)c1ccc(F)cc1 | 7.44
77 | CC(=O)c1ccc(N2CCN(C(=O)c3nn(Cc4ccccc4)c(=O)c4ccccc34)CC2)cc1 | -75.1
78 | CCOc1ccccc1NC(=O)NNS(=O)(=O)c1cc(C)ccc1C | 6.71
79 | COc1ccc(-n2cc(CNC3CCN(C)CC3)c(-c3cccc(F)c3)n2)cc1 | -77.5
80 | O=CNCC(=O)NC1CCCCCC1 | 20.5
81 | O=C(O)c1ccc(N/N=C/c2ccc(OC(=O)c3ccccc3Cl)cc2)cc1 | -56
82 | O=C(CSc1nnc(-c2cccs2)n1-c1ccccc1)Nc1ccccc1 | -44.3
83 | CCn1cc(S(=O)(=O)NC(C)c2cc(OC)ccc2OC)cn1 (stereo not drawn) | 1.25
84 | O=C(Nc1nccs1)c1cc2sccc2n1Cc1ccc(Cl)cc1 | -2.4
85 | CCn1c(CNC(=O)c2cccc(C)c2)nnc1SCC(=O)Nc1nnc(C)s1 | 15.4
86 | COC(=O)c1cc(NC(=O)c2c(C)noc2C)ccc1N1CCOCC1 | 17.6
87 | CC(C)OC(=O)c1cc2c(ccn2-c2ccc(F)cc2)n1CC(=O)N1CCN(C(=O)c2ccco2)CC1 | -69.2
88 | C/C(CC(=O)NC(C)(C)C)=N\NC(N)=S | 20
89 | CCC(=O)N1CCN(c2ccc(Cl)cc2NC(=O)Cc2ccc(Cl)cc2)CC1 | -54.5
90 | CCOC(=O)c1[nH]c2ccc(F)cc2c1NC(=O)CCN1CCOCC1 | 3.03

— publication PMC4336329 (PLoS ONE, 2015)
